5 compounds from PubChem BioAssay (NCATS) can be followed below.

“And” between values parts separate entries of the source, which are not always exact repeats. Equal entries are not always repeated. A number with no mark means an inactive call. Results filed as inconclusive are left out. The source made the active and inactive calls. Unless noted, calls come from the whole dose curve; as a rule, active = well fitted curve in the direction sought with a large enough effect; inconclusive = small, poorly fitted or top-dose-only effect, or another doubt; inactive = no such curve, though single readings can be large; an effect the other way counts as inactive or inconclusive.

Assay [1] is described as follows: AP1 Signaling Pathway (AID 357; active = well fitted curve in either direction with a large enough effect, not every such curve was filed as active; note: % is set by controls: 0 for no effect and ±100 for the full control effect). The settings on record: ME-180 AP-1-bla reporter, EGF-induced, beta-lactamase ratio, 5 h; at 7.69 µM (top of the series) unless noted. A digest of the protocol:
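AP-1-bla ME-180 cells with beta-lactamase reporter under AP-1 response element, stimulated with EC50 EGF; compounds titrated, 5 hours at 37 degrees Celsius. CCF4 read at 460/530 nm ratio; positive and negative modulators judged by AC50.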

Assay [2] addresses Cytochrome P450 1A2 (Homo sapiens) (UniProt P05177). In words: p450-cyp1a2 (AID 410; calls by dose curve; note: potency is the fitted concentration of half-maximal effect;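 for activity change, negative = inhibition: -100% = full effect of reference inhibitor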). A digest of the protocol:
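O-Demethylation of luciferin 6' methyl ether by human CYP1A2 is monitored as luciferase luminescence. Substrate sits at Km (100uM); enzyme is 20nM. Values are scaled to 57 uM furafylline as maximal inhibition.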

A short description of assay [3]: NFAT Signaling Pathway (AID 444; active = well fitted curve in either direction with a large enough effect, not every such curve was filed as active;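 note: carbachol stimulus at about its EC50 of 1 µM final; % is set by controls: 0 for no effect and ±100 for the full control effect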). The settings on record: Jurkat NFAT-bla M1, carbachol, beta-lactamase ratio, 5 h; at 7.69 µM (top of the series) unless noted. A digest of the protocol: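 Jurkat cells with NFAT-driven β-lactamase reporter and co-expressed M1 receptor, stimulated with carbachol (final 1 uM, ~EC50), compound titration, 5 h at 37 °C. CCF4 loaded 1 h at RT; 460/530 nm ratio gave %activity and AC50.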

The nature of assay [4]: Stat Signaling Pathway (AID 446; active = well fitted curve in either direction with a large enough effect, not every such curve was filed as active;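 note: ME-180 cervical cancer cells given 40 pM IL-6 alongside compound; SIE-controlled beta-lactamase reporter measured as 460/530 nm FRET emission ratio; % is set by controls: 0 for no effect and ±100 for the full control effect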). The note with it: ME-180 SIE beta-lactamase reporter, IL-6 stimulated, 5 h; at 7.69 µM (top of the series) unless noted. A digest of the protocol: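 Emission at 460 and 530 nm (excitation 405 nm) reports SIE-controlled beta-lactamase in ME-180 cells. Cells received compound with 40 pM IL-6 for 5 hrs at 37 C; data scaled between 300 pM IL-6 and 125 nM JAK-inhibitor controls.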

Assay [5] deals with Mitogen-activated protein kinase 10 (Mus musculus) (UniProt Q61831). The assay can be described thus: JNK3 AlphaScreen Assay (AID 530; active = well fitted curve in either direction with a large enough effect, not every such curve was filed as active;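 note: kinase came from lysate of stimulated human HepG2 cells; signal reports phosphorylation of biotinylated GST-cJun 1-79 at Ser73 with 10 µM ATP; % is set by controls: 0 for no effect and ±100 for the full control effect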). A digest of the protocol:
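Activity was read by AlphaScreen after JNK3-containing HepG2 lysate (cytokine pre-activated) phosphorylated biotinylated GST-cJun with 10 uM ATP at room temperature. Phospho-Ser73 cJun antibody with Protein-A acceptor beads provided detection.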
In general terms: In Alpha technology, singlet oxygen from a donor bead excites a nearby acceptor bead.

In assay [6] the target is 3',5'-cyclic-AMP phosphodiesterase 4B (Homo sapiens) (UniProt Q07343). The assay can be described thus: qHTS Assay for Inhibitors of PDE-IV (AID 607; active = well fitted activation curve with a large enough effect in the main read-out, with a control signal flat, not every such curve was filed as active; note: % of control where 0% means no effect). A digest of the protocol: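 The readout is membrane depolarisation from a cAMP-sensing CNG channel, detected with a potential dye at ex 535/em 590. Cells were HEK293-derived (endogenous PDE-IV) at 1000 cells/well, titrated up to 22.9 uM final.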

In assay [7] the target is Guanine nucleotide-binding protein G(i) subunit alpha-1 (Homo sapiens) (UniProt P63096). The assay can be described thus: qHTS Assay for Inhibitors of RGS12 GoLoco Motif Activity (Green Fluorophore) (AID 879).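 Note: 0% = labeled peptide with Gαi1 and full inhibition = labeled peptide alone without protein; negative values mean loss of peptide binding seen as reduced polarization.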 A digest of the protocol:
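A drop in FITC polarization marked displacement of the FITC-tagged RGS12 GoLoco peptide (10 nM) from Gαi1 (50 nM). Compounds were incubated 10 min at room temperature in Tris pH 7.5 buffer containing 150 mM NaCl, 0.1 mM GDP and 0.05% NP40; unlabeled peptide titration served as control.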
On the technique in general: Quantitative high-throughput screening tests each substance at several concentrations.

A short description of assay [8]: qHTS Assay for Identification of Small Molecule Agonists for Thrombopoietin (TPO) Signaling Pathway (AID 917). Note: % is set by controls: 0 for no effect and ±100 for the full control effect. A digest of the protocol:
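Quantitative HTS for pathway activators: compounds were pin-transferred onto IL-3-starved Ba/F3 cells expressing human TPO receptor, TPO was added at its EC50 (26 pM final), and after 24 hrs at 37 C reporter luciferase was measured.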

For assay [9], the target named is Pyruvate kinase (Leishmania mexicana) (UniProt Q27686). The assay can be described thus: qHTS Validation Assay for Inhibitors of Leishmania Mexicana Pyruvate Kinase (AID 945).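 Note: 0% = DMSO only neutral control wells.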 A digest of the protocol:
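Eight-point qHTS titrations in triplicate, data normalized to DMSO neutral control. Reaction: 0.2 nM LmPYK E451W mutant, 0.5 mM PEP, 0.1 mM ADP, 7 mM MgCl2, pH 7.2, one hour at room temperature; luminescent ATP detection.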

Assay [10] addresses Pyruvate kinase PKM (Homo sapiens) (UniProt P14618). The assay can be described thus: qHTS Assay for Activators of Human Muscle Pyruvate Kinase (AID 954; active = well fitted curve in the direction sought with a large enough effect, not every such curve was filed as active;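 note: 0% = uninhibited enzyme and -100% = no enzyme or full thiadiazolimine inhibition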). A digest of the protocol:
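PKM2, human, >95% pure, 0.1 nM; PEP 0.5 mM (Km), ADP 0.1 mM; 50 mM imidazole pH 7.2, 50 mM KCl, 0.01% Tween 20, 0.05% BSA; 1 h RT; luciferase luminescence readout.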

In assay [11] the target is Alpha-galactosidase A (Homo sapiens) (UniProt P06280). The assay can be described thus: Counterscreen for Glucocerebrosidase Inhibitors: qHTS Assay for Human alpha-Galactosidase at pH 4.5 (AID 992). Note: 0% is about no effect. A digest of the protocol: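 Fluorogenic 4-MU alpha-D-galactoside (80 uM) hydrolysis, 2 nM enzyme, pH 4.5 citrate buffer + 0.005% Tween-20; 20 min RT; NaOH/glycine pH 10 stop; Ex365/Em440. Compounds titrated 0.7 nM–77 uM; Hill-equation AC50.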
(A counterscreen serves to expose hits that act by an unwanted route or on another target.)

The target of assay [12] is alpha-glucosidase (Oryza sativa, rice) (UniProt Q653V4). The assay can be described thus: Counterscreen for Glucocerebrosidase Inhibitors: qHTS Assay for Rice alpha-Glucosidase at pH 5.0 (AID 997).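 Note: 0% = full activity with enzyme and -100% = basal without enzyme.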 A digest of the protocol: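 Endpoint fluorogenic assay at pH 5.0: compounds (0.7 nM to 77 uM) titrated against 4 nM rice enzyme and 400 uM 4-MU-alpha-glucoside for 20 min at room temperature; NaOH/glycine stop, read ex 365/em 440 nm, Hill-fitted AC50.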

The target of assay [13] is Glucocorticoid receptor (Homo sapiens) (UniProt P04150). In words: GR-GFP Redistribution (AID 450;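 active = compounds whose dose series gives a full or clear partial fitted curve of increased nuclear translocation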; note: potency is the fitted concentration of half-maximal effect). The note with it: U2OS GR-GFP nuclear translocation, laser cytometry, 2 h.
Assay [14] in a line: qHTS Assay for Identification of Small Molecule Antagonists for NFkB Signaling Pathway (AID 895; active = well fitted inhibition curve with a large enough effect in the signal ratio, with a control signal flat, not every such curve was filed as active; the % refers to the signal ratio; note: potency is the fitted concentration of half-maximal effect). A digest of the protocol: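 ME-180 NFkB-bla cells (beta-lactamase under NFkB response element), plated overnight, treated with compound then 10 pM TNF alpha (about EC50) for 5 hrs at 37 C. LiveBLAzer FRET read at 460/530 nm emission, 405 nm excitation.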
The target of assay [15] is Muscarinic acetylcholine receptor M1 (Rattus norvegicus) (UniProt P08482). The assay can be described thus: qHTS Assay for Antagonists of Acetylcholine Muscarinic M1 Receptor: Measurement of IP-One Response (AID 944). Note: nearly all actives have a fitted effect of over 75% in size. A digest of the protocol:
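Antagonist mode with rat M1 receptor transfected into CHO cells. Compound is added first for 10 min, carbachol at its EC80 follows for 30 min, and lysis reagents then allow TR-FRET detection of accumulated IP1.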

For assay [16], the target named is Glucocorticoid receptor (Homo sapiens) (UniProt P04150). In words: GR-EFC Redistribution (AID 451; calls by dose curve; note: potency is the fitted concentration of half-maximal effect). The note with it: CHO-K1 GR-EFC translocation, beta-gal luminescence, 2 h. A digest of the protocol: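 CHO-K1 cells expressing nuclear EA and GR-ED fragments of b-gal; compounds titrated up to 46 uM final, 2 h at 37 C. GR nuclear translocation read as complemented b-gal luminescence after 1 h RT detection.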

Chain of Pyruvate kinase (Leishmania mexicana) (Q27686 2-499 E452W): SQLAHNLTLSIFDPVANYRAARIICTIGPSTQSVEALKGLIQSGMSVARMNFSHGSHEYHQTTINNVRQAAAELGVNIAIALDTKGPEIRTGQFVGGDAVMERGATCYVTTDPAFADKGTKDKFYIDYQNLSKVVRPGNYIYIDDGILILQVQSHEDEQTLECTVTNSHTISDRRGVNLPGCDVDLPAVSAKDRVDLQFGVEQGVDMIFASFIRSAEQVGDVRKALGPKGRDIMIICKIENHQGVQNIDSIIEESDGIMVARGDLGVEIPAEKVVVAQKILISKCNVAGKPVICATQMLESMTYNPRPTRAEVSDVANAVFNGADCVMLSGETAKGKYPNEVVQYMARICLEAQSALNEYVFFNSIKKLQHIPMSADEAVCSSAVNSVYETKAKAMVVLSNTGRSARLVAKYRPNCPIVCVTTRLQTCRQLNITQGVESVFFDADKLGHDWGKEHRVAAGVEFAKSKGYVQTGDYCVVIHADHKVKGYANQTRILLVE
Chain of Guanine nucleotide-binding protein G(i) subunit alpha-1 (Homo sapiens) (P63096 whole entry, looked up): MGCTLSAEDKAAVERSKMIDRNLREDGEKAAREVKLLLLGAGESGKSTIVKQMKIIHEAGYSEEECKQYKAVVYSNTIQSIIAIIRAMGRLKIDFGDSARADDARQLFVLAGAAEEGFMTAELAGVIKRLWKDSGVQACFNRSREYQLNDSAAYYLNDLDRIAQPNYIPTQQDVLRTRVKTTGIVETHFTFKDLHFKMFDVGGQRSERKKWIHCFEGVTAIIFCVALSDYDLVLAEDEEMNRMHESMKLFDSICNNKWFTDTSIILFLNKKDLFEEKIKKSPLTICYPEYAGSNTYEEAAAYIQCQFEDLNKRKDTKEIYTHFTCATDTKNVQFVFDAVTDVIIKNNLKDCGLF
Chain of Glucocorticoid receptor (Homo sapiens) (P04150 whole entry, looked up, the tested form may be a part): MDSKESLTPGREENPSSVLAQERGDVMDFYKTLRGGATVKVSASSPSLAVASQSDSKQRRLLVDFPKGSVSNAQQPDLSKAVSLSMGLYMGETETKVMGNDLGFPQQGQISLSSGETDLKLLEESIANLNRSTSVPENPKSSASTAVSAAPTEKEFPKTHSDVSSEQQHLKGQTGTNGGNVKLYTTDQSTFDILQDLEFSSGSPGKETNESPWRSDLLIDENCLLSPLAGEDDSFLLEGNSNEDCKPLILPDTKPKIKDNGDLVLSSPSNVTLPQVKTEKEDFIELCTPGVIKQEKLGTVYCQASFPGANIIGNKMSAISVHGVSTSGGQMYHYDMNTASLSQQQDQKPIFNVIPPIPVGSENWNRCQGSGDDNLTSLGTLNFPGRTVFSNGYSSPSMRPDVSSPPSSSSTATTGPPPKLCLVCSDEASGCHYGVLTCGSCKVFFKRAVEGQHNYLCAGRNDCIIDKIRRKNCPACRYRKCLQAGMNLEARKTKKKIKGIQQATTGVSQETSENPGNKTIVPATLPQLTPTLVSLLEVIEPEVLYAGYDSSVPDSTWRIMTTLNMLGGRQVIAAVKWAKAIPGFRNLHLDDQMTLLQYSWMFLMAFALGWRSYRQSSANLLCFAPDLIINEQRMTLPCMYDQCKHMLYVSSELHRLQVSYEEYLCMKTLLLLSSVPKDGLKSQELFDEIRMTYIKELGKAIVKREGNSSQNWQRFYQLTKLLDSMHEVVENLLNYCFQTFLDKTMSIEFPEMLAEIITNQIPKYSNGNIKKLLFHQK
Chain of Muscarinic acetylcholine receptor M1 (Rattus norvegicus) (P08482 whole entry, looked up): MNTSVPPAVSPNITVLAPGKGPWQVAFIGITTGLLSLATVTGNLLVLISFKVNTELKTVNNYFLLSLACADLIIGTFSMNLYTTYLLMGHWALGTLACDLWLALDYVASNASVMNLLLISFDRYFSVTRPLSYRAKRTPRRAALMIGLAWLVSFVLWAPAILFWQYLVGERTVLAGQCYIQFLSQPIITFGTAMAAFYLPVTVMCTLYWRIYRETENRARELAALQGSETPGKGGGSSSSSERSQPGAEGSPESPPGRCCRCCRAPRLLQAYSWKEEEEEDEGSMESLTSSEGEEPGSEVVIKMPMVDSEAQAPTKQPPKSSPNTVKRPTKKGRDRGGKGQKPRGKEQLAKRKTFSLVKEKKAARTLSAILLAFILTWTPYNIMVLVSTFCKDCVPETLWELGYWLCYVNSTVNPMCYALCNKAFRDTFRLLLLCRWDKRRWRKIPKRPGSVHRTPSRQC
Chain of Pyruvate kinase PKM (Homo sapiens) (P14618 whole entry, looked up): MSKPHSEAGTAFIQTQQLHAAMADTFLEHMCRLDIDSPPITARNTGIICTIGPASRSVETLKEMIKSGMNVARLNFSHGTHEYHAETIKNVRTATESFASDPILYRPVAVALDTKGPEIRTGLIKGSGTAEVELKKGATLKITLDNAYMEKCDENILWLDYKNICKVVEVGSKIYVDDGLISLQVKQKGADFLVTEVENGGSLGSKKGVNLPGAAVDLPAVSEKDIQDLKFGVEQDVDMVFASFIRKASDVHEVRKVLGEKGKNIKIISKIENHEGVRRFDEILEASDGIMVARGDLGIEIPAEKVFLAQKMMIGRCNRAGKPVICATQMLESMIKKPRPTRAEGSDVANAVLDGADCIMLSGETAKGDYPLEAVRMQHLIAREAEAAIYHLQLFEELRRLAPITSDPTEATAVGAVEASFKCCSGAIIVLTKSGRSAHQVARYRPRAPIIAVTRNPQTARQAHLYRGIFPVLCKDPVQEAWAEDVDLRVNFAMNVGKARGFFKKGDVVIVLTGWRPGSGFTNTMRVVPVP
Chain of Cytochrome P450 1A2 (Homo sapiens) (P05177 whole entry, looked up): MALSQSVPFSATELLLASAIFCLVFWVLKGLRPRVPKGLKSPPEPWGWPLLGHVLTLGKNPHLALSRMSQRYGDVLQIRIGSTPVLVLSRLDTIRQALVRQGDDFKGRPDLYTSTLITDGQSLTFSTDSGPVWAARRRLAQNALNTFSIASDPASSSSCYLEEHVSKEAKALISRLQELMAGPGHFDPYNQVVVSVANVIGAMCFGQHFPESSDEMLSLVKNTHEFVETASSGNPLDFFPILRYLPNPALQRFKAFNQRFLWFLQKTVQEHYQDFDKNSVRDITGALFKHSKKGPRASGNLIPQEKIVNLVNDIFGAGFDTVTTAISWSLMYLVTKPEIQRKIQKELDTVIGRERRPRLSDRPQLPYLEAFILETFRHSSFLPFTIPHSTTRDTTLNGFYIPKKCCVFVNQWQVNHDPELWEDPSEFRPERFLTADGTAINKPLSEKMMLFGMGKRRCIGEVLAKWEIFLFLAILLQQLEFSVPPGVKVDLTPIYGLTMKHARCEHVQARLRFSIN
Chain of 3',5'-cyclic-AMP phosphodiesterase 4B (Homo sapiens) (Q07343 whole entry, looked up): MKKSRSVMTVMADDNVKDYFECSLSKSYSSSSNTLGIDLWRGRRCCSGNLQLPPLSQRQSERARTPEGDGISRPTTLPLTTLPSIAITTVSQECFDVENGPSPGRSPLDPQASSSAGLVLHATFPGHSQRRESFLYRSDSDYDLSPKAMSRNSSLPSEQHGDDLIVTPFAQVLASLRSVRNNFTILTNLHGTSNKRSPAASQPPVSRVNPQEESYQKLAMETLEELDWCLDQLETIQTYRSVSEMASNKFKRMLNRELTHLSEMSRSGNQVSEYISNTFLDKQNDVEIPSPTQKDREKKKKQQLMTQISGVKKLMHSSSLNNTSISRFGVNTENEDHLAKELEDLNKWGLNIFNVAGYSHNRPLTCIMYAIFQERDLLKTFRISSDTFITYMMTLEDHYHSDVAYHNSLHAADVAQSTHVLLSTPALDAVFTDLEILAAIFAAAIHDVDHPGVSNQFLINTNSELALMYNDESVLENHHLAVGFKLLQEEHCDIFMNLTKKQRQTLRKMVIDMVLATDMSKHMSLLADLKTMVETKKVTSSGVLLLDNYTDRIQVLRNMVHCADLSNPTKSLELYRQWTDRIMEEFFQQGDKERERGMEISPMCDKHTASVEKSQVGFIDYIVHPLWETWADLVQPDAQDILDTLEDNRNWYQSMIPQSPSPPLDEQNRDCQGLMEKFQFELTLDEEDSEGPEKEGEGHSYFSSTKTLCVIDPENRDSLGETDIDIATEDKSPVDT
Chain of Alpha-galactosidase A (Homo sapiens) (P06280 whole entry, looked up): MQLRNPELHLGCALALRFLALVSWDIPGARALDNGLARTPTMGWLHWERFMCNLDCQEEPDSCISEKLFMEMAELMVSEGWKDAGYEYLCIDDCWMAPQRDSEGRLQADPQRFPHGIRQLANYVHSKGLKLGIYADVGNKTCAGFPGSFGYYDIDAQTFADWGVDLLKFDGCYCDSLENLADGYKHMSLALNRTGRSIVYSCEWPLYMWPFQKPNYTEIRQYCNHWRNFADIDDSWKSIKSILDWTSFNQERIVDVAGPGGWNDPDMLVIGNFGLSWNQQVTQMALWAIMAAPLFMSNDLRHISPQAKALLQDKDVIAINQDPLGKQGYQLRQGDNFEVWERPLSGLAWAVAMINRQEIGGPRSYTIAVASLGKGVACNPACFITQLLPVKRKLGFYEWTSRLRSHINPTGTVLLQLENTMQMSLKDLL

Consider `C[C@@H]1C[C@@H]2[C@H]3CCC4=CC(=O)C=C[C@]4(C)[C@]3(Cl)[C@@H](O)C[C@@]2(C)[C@@]1(O)C(=O)CO`, for which the activity change, negative = inhibition in assay [1] was 12.5% [at 38 µM]; in assay [3], 6.53% [at 38 µM]. Further, the Potency entry in assay [2], in assay [5], in assay [6] and in assay [12] was “inactive” in each case. Moreover, the activity, negative = inhibition in assay [4] was 3.18% [at 38 µM]. The result in [7], in [8], in [9], in assay [10] and in assay [11] was inactive.
With `Nc1ncnc2c1nc(Br)n2[C@@H]1O[C@H]2COP(=O)(O)O[C@@H]2[C@H]1O`, the activity change, negative = inhibition in assay [1] is -7.65% [at 38 µM]; in [3], 6.13% [at 38 µM]. Moreover, the Potency result in assay [2], in assay [5], in [6], in [14], in [15] and in assay [12] was “inactive” in each case. Besides, the activity, negative = inhibition in assay [4] was 4.8% [at 38 µM]. For the same compound, the Potency in assay [13] is 2.43 µM (active). Also, the compound was called inactive in assay [7], in assay [8], in assay [9], in assay [10] and in assay [11].
As for `O=S(=O)(NCCNC/C=C\c1ccc(Br)cc1)c1cccc2cnccc12`, the activity change, negative = inhibition in assay [1] was 2.61% [at 38 µM]. Moreover, the values for the Potency in assay [2], in assay [13] and in [16] were 2 µM (active), above 46 µM and above 46 µM, respectively. The Potency result in assay [5] and in assay [12] was “inactive” throughout. Moreover, the compound was called inactive in [7], in [9], in [10] and in [11].
`CN[C@@H](CC(C)C)C(=O)N[C@@H]1C(=O)N[C@H](CC(N)=O)C(=O)N[C@H]2C(=O)N[C@H]3C(=O)N[C@H](C(=O)N[C@H](C(=O)O)c4cc(O)cc(O)c4-c4cc3ccc4O)[C@H](O)c3ccc(c(Cl)c3)Oc3cc2cc(c3O[C@@H]2O[C@@H](CO)[C@@H](O)[C@@H](O)[C@H]2O[C@H]2C[C@](C)(N)[C@H](O)[C@H](C)O2)Oc2ccc(cc2Cl)[C@@H]1O`: the activity change, negative = inhibition in assay [1] was -0.977% [at 38 µM]; in assay [3] it was 0.625% [at 38 µM]. Also, the activity, negative = inhibition in assay [4] was 4.5% [at 38 µM]. The Potency in [13] and in [16] was above 46 µM each time. The Potency result in [5], in [6] and in [12] was “inactive” throughout. For the same compound, the compound was classed as inactive in assay [7], in assay [8], in [9], in assay [10] and in assay [11].
Consider `CC(C)C[C@H](NC(=O)[C@@H](O)[C@@H](N)Cc1ccccc1)C(=O)O`, for which the Potency result in assay [2], in assay [5], in assay [6], in [15] and in [12] was “inactive” in each case. Besides, the activity change, negative = inhibition in [3] was -15.3% [at 38 µM] and -3.04% [at 38 µM]. The activity, negative = inhibition in assay [4] was 25.1% [at 38 µM] and 3.44% [at 38 µM]. Further, the Potency is above 46 µM in [13], above 46 µM in assay [16] and 1.58 µM (active) in assay [14]. For the same compound, the call in assay [7], in assay [8], in assay [9], in assay [10] and in [11] was inactive.
